Assay outcomes (PubChem)
S2 tox = Viability Counterscreen for Primary qHTS for Inhibitors of ATXN expression; S2 cells (HEK-293 line with an ATXN2-luciferase reporter) viability, CellTiter-Fluor protease fluorescence, 24 h; Potency, µM (highest dose often 56.7 µM), actives largely listed as cytotoxic; 400,000 tested, 0.49% active; AID 651635, 2014; also: potency is read from the fitted curve at half-maximal effect; nearly all actives have a fitted effect of over 40% in size
DRD3 agonist = qHTS of D3 Dopamine Receptor Agonist: qHTS | D(3) dopamine receptor (Homo sapiens), P35462 | D3R DiscoveRx beta-arrestin cells, luminescence, 90 min | max activation, % | 410,000 tested, 0.58% active; in the data active = max activation above about 30%; also: 0% is about no effect
Target sequence (P35462 whole entry, looked up): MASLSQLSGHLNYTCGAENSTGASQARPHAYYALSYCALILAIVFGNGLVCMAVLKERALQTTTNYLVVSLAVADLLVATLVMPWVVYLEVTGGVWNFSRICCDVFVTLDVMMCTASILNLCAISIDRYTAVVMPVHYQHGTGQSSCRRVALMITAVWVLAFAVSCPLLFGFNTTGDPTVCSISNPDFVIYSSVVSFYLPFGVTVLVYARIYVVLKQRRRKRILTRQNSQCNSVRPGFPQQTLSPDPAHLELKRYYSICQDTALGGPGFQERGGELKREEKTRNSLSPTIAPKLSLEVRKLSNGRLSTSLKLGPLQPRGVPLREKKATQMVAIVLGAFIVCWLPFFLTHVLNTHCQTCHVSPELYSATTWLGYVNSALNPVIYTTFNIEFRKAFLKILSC
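Cells at 1500/well, incubated overnight, then treated with pinned compounds (dopamine as control) for 90 min at 37 degrees C. DiscoveRx reagent added for 30 - 60 minutes at room temperature; luminescence read.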
HepG2 viability = qHTS for Inhibitors of TGF-b: Cytotox Counterscreen | Potency, µM (series often up to 46.1 µM), for inactives: top-dose activity change, negative = cytotoxicity, most hits filed as cytotoxic | AID 588856, 2011 | 410,000 tested, 0.76% active | HepG2 CAGA-GFP viability, ATP luminescence, 18 h; also: potency is read from the fitted curve at half-maximal effect
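CellTiter-Glo luminescence gave cytotoxicity after 18 hours at 37 degrees C. The cells were HepG2 CAGA-GFP in 1% FBS DMEM, stimulated with 500 pg/mL TGF-beta after compound addition. %Activity was normalised to no-cell wells (complete cell-killing) and DMSO (no toxicity), and curves were fitted and classified.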
TGFb inhibitor = qHTS for Inhibitors of TGF-b; HepG2 CAGA-GFP TGF-b/SMAD3 reporter, GFP fluorescence, 18 h; TGF-beta stimulated, 500 pg/mL final; 410,000 tested, 1.2% active; Potency, µM (series often up to 46.1 µM), without a hit: at the top dose activity, negative = inhibition, actives largely listed as inhibitors; also: potency is read from the fitted curve at half-maximal effect; % is scaled to controls: 0 for no effect and ±100 for the full control effect; nearly all actives have a fitted effect of over 65% in size
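Smad-responsive CAGA-GFP expression was quantified in HEPG2 cells exposed to compounds and 500 pg/mL final TGF-beta for 18 h at 37 degrees C; unstimulated wells defined full inhibition.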
D3 antag = qHTS of D3 Dopamine Receptor Antagonist: qHTS | 360,000 tested, 2.5% active | D3R cells, DiscoveRx beta-arrestin luminescence, antagonist mode; hits give low values | D(3) dopamine receptor (Homo sapiens), P35462 | max response, negative = inhibition, %; in the data active = max response below about -50%; inconclusive = no clear call, values can overlap the other calls; also: % is scaled to controls: 0 for no effect and ±100 for the full control effect
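Cells expressing the human receptor were seeded at 1500 cells/well, incubated overnight at 37 degrees C in 5% CO2, then exposed to library compounds with dopamine controls for 90 minutes at 37 degrees C before luminescent detection.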
ATXN2 expr inh = Primary qHTS for Inhibitors of ATXN expression; HEK-293 ATXN2-luciferase reporter, luminescence, 24 h; Potency, µM (titrated, usually from 57 µM), inactives show top-dose activity change, negative = inhibition, usual class: inhibitors; 360,000 tested, 0.72% active; AID 1745845, 2022; also: potency is read from the fitted curve at half-maximal effect; % is scaled to controls: 0 for no effect and ±100 for the full control effect; nearly all actives have a fitted effect of over 55% in size
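ATXN2-luciferase reporter cells (luciferase flanked by upstream and downstream ATXN2 gene portions) were treated 24 h at 37 °C with compounds at up to 57 uM. SteadyGlo luminescence gave expression; GF-AFC fluorescence gave viability.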
* = called active by the depositor; i = inactive; ? = inconclusive; . = no result shown. Hits are enriched below; roughly 4.7% of the tested compounds scored in any of these assays. Unless noted, calls follow the shape of the dose curve; as a rule, active = well fitted curve in the direction sought with a large enough effect; inconclusive = small, poorly fitted or top-dose-only effect, or another doubt; inactive = no such curve, though single readings can be large; an effect the other way counts as inactive or inconclusive.

SMILES	S2 tox	DRD3 agonist	HepG2 viability	TGFb inhibitor	D3 antag	ATXN2 expr inh
COc1cc(NS(=O)(=O)c2ccc(C)cc2)c2ncccc2c1	?	-16	-26%	?	-55*	4.5µM*
CC(C)(C)C(=O)O/N=C(\N)c1c(Cl)cccc1Cl	i	5	22%	13%	1	-14%
O=C1c2ccccc2C(=O)N1c1ccccn1	.	.	-32%	-12%	.	.
O=C(/C=C/c1ccc(Br)cc1)NC(=S)NNC(=O)c1ccco1	i	-10	0%	-7%	-84*	-25%
COc1c(Br)cc2c(C)c(C(=O)O)oc2c1Br	i	33*	-36%	-4%	-15	3%
COc1cc(OC)c2c(C)cc(=O)oc2c1C(CCN1CCN(c2ccccc2)CC1)c1ccc2c(c1)OCO2 (centres undefined)	?	29	-2%	-11%	-13	-14%
CNc1oc(/C=C/c2cc(OC)c(OC)c(OC)c2)nc1C#N	.	1	-15%	0%	.	.
Cc1ccc(F)cc1NC(=O)CCNC(=O)c1ccc([N+](=O)[O-])cc1	i	-1	7%	-3%	-8	-1%
CCOC(=O)c1ccc(-n2c(C)ccc2C)cc1	i	-17	-1%	14%	-6	2%
CCN1CCc2c(C#N)c(N3CCCCC3)nc(NCc3ccccc3)c2C1	?	-6	13µM*	22µM*	-11	-31%
COC(=O)c1ccc(NC(=O)CC2C(=O)N(c3cccc(OC)c3)C(=O)N2C(C)C)cc1 (centres undefined)	.	-2	-5%	0%	.	.
COC(=O)c1[nH]c2cc(OC)ccc2c1NC(=O)CCN1CCN(Cc2ccc3c(c2)OCO3)CC1	i	-9	-21%	-11%	-81*	-3%
Cc1ccsc1CN(C)c1ncnc2ccc(-c3ccoc3)cc12	i	.	-43%	11µM*	.	-15%
COc1cc(/C=N/N=C(N)N)ccc1OCc1ccc(Cl)cc1	i	0	10µM*	?	5	?
CCCCS/C(N)=N/N=C/c1cc(C)ccc1O	i	-11	-45%	?	-55*	44%
CN(CCOc1cccc(C(F)(F)F)c1)Cc1ccccc1	i	-13	9%	-6%	-87*	.
CC(C(=O)N1CCCc2c1c(=O)oc1ccc(O)cc21)N1CCc2ccccc2C1 (centres undefined)	?	-19	-5%	-6%	-9	-12%
O=C(NCCN1CCc2ccccc2C1)Nc1ccc(F)cc1	i	-11	-25%	5%	-77*	4%
CCCCC(=O)NC(c1ccc(C(C)C)cc1)c1ccc2cccnc2c1O (centres undefined)	i	12	-46%	?	4	-82%
Cn1c2c(c3ccccc31)CCN(CCCCN1CCN(c3ccccc3)CC1)C2=O	?	54*	-35%	-7%	4	0%
OC(CNCc1ccco1)Cn1c2ccccc2c2ccccc21 (centres undefined)	i	-5	18µM*	?	-18	-26%
Cc1ccc(-c2csc(=Nc3ccccc3)n2CCCO)cc1	?	3	-68%	7.1µM*	.	?
OC(C#CCN1CCCC1)(c1ccccc1)c1ccccc1	i	-36	-4%	3%	-12	1%
FC(F)(F)c1ccccc1Cc1c(-c2ccc(Cl)cc2)nc2ccc(Cl)cn12	i	3	-40%	?	26	58%
CCOC1OC(=O)C[C@H]1NC(=O)[C@@H]1CCCN1C(=O)[C@@H](NC(=O)c1ccc(N)c(Cl)c1)C(C)(C)C (some centres undefined)	.	.	.	.	.	51%
SMILES	S2 tox	DRD3 agonist	HepG2 viability	TGFb inhibitor	D3 antag	ATXN2 expr inh
CCc1ccc(NC(=O)NCCN2CCc3ccccc3C2)cc1	i	-12	-2%	29%	-69*	30%
COc1cc(-c2cnc3ccccc3c2)cc2c1OCCN(C(=O)CCC(=O)c1ccc(F)cc1)C2	i	.	.	.	.	.
COCCNCCCCSc1ccc(Cl)cc1	i	-1	-28%	1%	-59*	.
COC(=O)c1c(-c2ccc(S(C)(=O)=O)cc2)sc2ccc(OC)cc12	?	22	2%	3%	0	-26%
CCCCOc1ccc(S(=O)(=O)NC(=O)C2(C)CCN2C(=O)CCc2ccccc2)cc1 (centres undefined)	i	-3	-36%	2%	-50*	18%
Cc1cccc(N2C(=O)CCSC23C(=O)N(Cc2ccc(F)cc2)c2ccccc23)c1 (centres undefined)	.	-11	18µM*	?	.	.
COC[C@H](NC(=O)c1cnc(C)s1)C(=O)N[C@@H](COC)C(=O)N[C@@H](Cc1ccccc1)C(=O)[C@@]1(C)CO1	.	.	.	.	.	0.22µM*
Cc1sc2nc(C(C)C)nc(SCC(=O)N3CCN(C(=O)c4ccco4)CC3)c2c1C	.	27	-13%	-50%	17	32µM*
CC(NCc1cc(Br)ccc1OCC(=O)NCc1ccccc1)c1ccccc1 (centres undefined)	?	-8	-89%	13µM*	-18	-27%
CC[C@@H](CO)NCCN[C@@H](CC)CO	i	2	.	.	.	2%
CCOc1cccc(/C=C/c2ccc3cccc(O)c3n2)c1O	?	1	-18%	?	-56*	-8%
